# Assay results: PubChem BioAssay (Tox21)
# The source holds several records for some structures; these can differ, active in one and inactive in another. Calls of active or inactive are those of the source. A call without a number means that no potency is given here. Calls come from the whole dose curve.
# Molecular target: Thyrotropin-releasing hormone receptor (Homo sapiens) (UniProt P34981)
# Assay: qHTS assay to identify small molecule agonists of the thyrotropin-releasing hormone receptor (TRHR) signaling pathway (AID 1346891);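 for activation: HEK293 cells expressing TRHR with calcium dye readout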
# Conditions: TRHR-HEK293 calcium fluorescence, agonist mode; series mostly up to 57.6 µM; activation: at the top concentration
# Description: National Center for Advancing Translational Sciences [NCATS] NIH Chemical Genomics Center [NCGC] U.S. Environmental Protection Agency [EPA] National Institutes of Environmental Health Sciences [NIEHS] National Toxicology Program [NTP] Assay overview: Thyrotropin-releasing hormone (TRH) receptor (TRHR) is a G-protein-coupled receptor which binds the tripeptide thyrotropin releasing hormone. TRHR is found in the brain and, when bound by TRH, acts (through phospholipase C) to increase intracellular inositol trisphosphate. It plays a crucial role in the anterior pituitary where it controls the synthesis and secretion of thyroid stimulating hormone and prolactin. The TRHR-Hek293 assay is a cell-based assay, and it has the potential to screen G protein-coupled receptors. A compound/drug can either activate (agonist) or suppress (antagonist) GPCRs that can be monitored by levels of intracellular calcium. Using this assay, the Tox21 10K compound library was screened to identify potential TRHR agonists.
# Assay Protocol Summary: The TRHR-Hek293 cells were dispensed at 1500cells/4uL/well in 1536-well black-clear bottom plates using a Multidrop dispenser. After the assay plates were incubated at a 37 C/5% CO2 incubator for 18 hours, 4 uL of Dye-Loading Solution was added to each well. The plates were incubated at 37 C for 2 hours. For agonist mode, 23 nL of compounds dissolved in DMSO, positive controls or DMSO only was transferred to the assay plate by a pin tool. The fluorescence intensity in the plates was measured using FDSS 7000EX kinetic plate reader for 3 min at 1 sec intervals. Each test compound was measured at 15 concentrations and in triplicates.
# Potency is the fitted concentration of half-maximal effect.
# Sequence of Thyrotropin-releasing hormone receptor (Homo sapiens) (P34981 whole entry, looked up): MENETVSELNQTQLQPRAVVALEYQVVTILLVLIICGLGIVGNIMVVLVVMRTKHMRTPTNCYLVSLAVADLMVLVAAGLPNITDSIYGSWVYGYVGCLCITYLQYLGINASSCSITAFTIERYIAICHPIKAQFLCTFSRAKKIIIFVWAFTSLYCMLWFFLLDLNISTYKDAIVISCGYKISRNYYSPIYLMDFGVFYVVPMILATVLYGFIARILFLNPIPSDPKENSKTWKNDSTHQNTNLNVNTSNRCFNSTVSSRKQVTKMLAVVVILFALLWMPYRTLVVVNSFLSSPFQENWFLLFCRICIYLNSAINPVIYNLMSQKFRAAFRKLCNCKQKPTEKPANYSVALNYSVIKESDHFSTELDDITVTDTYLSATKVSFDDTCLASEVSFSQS
Compound,Potency,activation
Cc1cc(C)nc(NS(=O)(=O)c2ccc(N)cc2)n1,inactive,–
NC1CCCCC1,inactive,–
OC[C@H]1O[C@H](O[C@]2(CCl)O[C@H](CCl)[C@@H](O)[C@@H]2O)[C@H](O)[C@@H](O)[C@H]1Cl,inactive,–
Cc1ncc([N+](=O)[O-])n1C,inactive,–
CC(C)c1c(C(=O)Nc2ccccc2)c(-c2ccccc2)c(-c2ccc(F)cc2)n1CC[C@@H](O)C[C@@H](O)CC(=O)O,inactive,–
O=S1(=O)OC(c2ccc(O)cc2)(c2ccc(O)cc2)c2ccccc21,inactive,–
NC(CO)(CO)CO,inactive,–
CCCCCCCCCCCCCCCC[N+](C)(C)Cc1ccccc1,inactive,–
CC(C)C(=O)Nc1ccc([N+](=O)[O-])c(C(F)(F)F)c1,inactive,–
Nc1ccc(S(N)(=O)=O)cc1,inactive,–
Nc1ccc2c(c1)CN1C(=O)c3ccccc3C1=N2,8.27 µM (active),–
CCOc1ccc(NC(C)=O)cc1,inactive,–
O=C1NC(=O)C(c2ccccc2)(c2ccccc2)N1,inactive,–
COc1ccc(CN(CCN(C)C)c2ccccn2)cc1,inactive,–
C/C=C/C=C/C(=O)O,inactive,–
NS(=O)(=O)c1cc2c(cc1Cl)NCNS2(=O)=O,inactive,–
Cc1cccc(C)c1,inactive,–
CN1CCC[C@H]1c1cccnc1,inactive,–
CC12CCC(CC1)C(C)(C)O2,inactive,–
O=CC(=O)c1ccccc1,–,0.0312% (inactive)

Compound,Potency,activation
Nc1c2c(nc3ccccc13)CCCC2,inactive,–
CN1CCc2cccc3c2[C@H]1Cc1ccc(O)c(O)c1-3,inactive,–
CC/C(=C(\c1ccccc1)c1ccc(OCCN(C)C)cc1)c1ccccc1,15.6 µM (active) and inactive,–
Cc1c(C(=O)O)c(O)cc2c1C(=O)c1c(O)c([C@@H]3O[C@H](CO)[C@@H](O)[C@H](O)[C@H]3O)c(O)c(O)c1C2=O,inactive,–
C[C@](N)(Cc1ccc(O)c(O)c1)C(=O)O,inactive,–
CN(C)C(=O)Nc1ccc(Cl)c(Cl)c1,inactive,–
CC(C)NCC(O)c1ccc(O)c(O)c1 (stereo not given),inactive,–
O=C(Nc1ncc([N+](=O)[O-])s1)c1cccs1,–,7.69% [at 26.5 µM] (inactive)
CN(C)CCOC(c1ccccc1)c1ccccc1,inactive,–
CN(C)C(=S)SC(=S)N(C)C,inactive,–
CCCCCCCCCCCC[N+](C)(C)Cc1ccccc1,inactive,–
CCCCC1(COC(=O)CCC(=O)O)C(=O)N(c2ccccc2)N(c2ccccc2)C1=O,inactive,–
F[B-](F)(F)F,inactive,–
CCOC(N)=O,inactive,–
CCCCOC(=O)c1ccc(O)cc1,inactive,–
Nc1ccc(O)c([N+](=O)[O-])c1,–,-0.373% (inactive)
CS(=O)(=O)OCCCCOS(C)(=O)=O,inactive,–
Cc1cc(=O)oc2cc(O)ccc12,inactive,–
C=CCc1ccc(O)c(OC)c1,inactive,–
CCCCNC(=O)NS(=O)(=O)c1ccc(C)cc1,inactive,–
